Results taken from the supplement of paper PMC6897291.

Key:
U-2932 [1] = test: growth inhibition by drug alone (1 - RLU/untreated control) (fraction); higher = stronger inhibition; conditions: 177Lu-lilotomab satetraxetan 0 ug/ml
In short: (§1)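 Plates pre-printed with the Selleck Cambridge Cancer Compound library at 10/100 nM (RIVA) or 10/1,000 nM (U-2932) received 3,000 cells/well. These cells had been washed after 18 h untreated or with a radiolabelled anti-CD37 antibody conjugate (~600 MBq/mg; 0.5 µg/ml RIVA, 1 µg/ml U-2932). Growth inhibition was obtained from RealTime-Glo luminescence in relation to untreated no-drug wells. Each daily read from day 3, taken after 1 h at 37°C, was converted as 1 − RLU/mean of 48 such wells per plate.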

RIVA [2] = test: as above; conditions: 177Lu-lilotomab satetraxetan 0 ug/ml
In short: as §1

U-2932 [3] = test: growth inhibition by drug plus 177Lu-lilotomab satetraxetan (1 - RLU/untreated control) (fraction); higher = stronger inhibition; conditions: 177Lu-lilotomab satetraxetan 1 ug/ml
In short: as §1

RIVA [4] = test: as above; conditions: 177Lu-lilotomab satetraxetan 0.5 ug/ml
In short: as §1

| SMILES | growth inhibition by drug alone (U-2932 [1]; 10 nM, time (day): 3) | growth inhibition by drug alone (U-2932 [1]; 10 nM, time (day): 4) | growth inhibition by drug alone (U-2932 [1]; 10 nM, time (day): 5) | growth inhibition by drug alone (U-2932 [1]; 10 nM, time (day): 6) | growth inhibition by drug alone (U-2932 [1]; 1000 nM, time (day): 3) | growth inhibition by drug alone (U-2932 [1]; 1000 nM, time (day): 4) | growth inhibition by drug alone (U-2932 [1]; 1000 nM, time (day): 5) | growth inhibition by drug alone (U-2932 [1]; 1000 nM, time (day): 6) | growth inhibition by drug alone (RIVA [2]; 10 nM, time (day): 3) | growth inhibition by drug alone (RIVA [2]; 10 nM, time (day): 4) | growth inhibition by drug alone (RIVA [2]; 10 nM, time (day): 5) | growth inhibition by drug alone (RIVA [2]; 10 nM, time (day): 6) | growth inhibition by drug alone (RIVA [2]; 100 nM, time (day): 3) | growth inhibition by drug alone (RIVA [2]; 100 nM, time (day): 4) | growth inhibition by drug alone (RIVA [2]; 100 nM, time (day): 5) | growth inhibition by drug alone (RIVA [2]; 100 nM, time (day): 6) | growth inhibition by drug plus 177Lu-lilotomab satetraxetan (U-2932 [3]; 10 nM, time (day): 3) | growth inhibition by drug plus 177Lu-lilotomab satetraxetan (U-2932 [3]; 10 nM, time (day): 4) | growth inhibition by drug plus 177Lu-lilotomab satetraxetan (U-2932 [3]; 10 nM, time (day): 5) | growth inhibition by drug plus 177Lu-lilotomab satetraxetan (U-2932 [3]; 10 nM, time (day): 6) | growth inhibition by drug plus 177Lu-lilotomab satetraxetan (U-2932 [3]; 1000 nM, time (day): 3) | growth inhibition by drug plus 177Lu-lilotomab satetraxetan (U-2932 [3]; 1000 nM, time (day): 4) | growth inhibition by drug plus 177Lu-lilotomab satetraxetan (U-2932 [3]; 1000 nM, time (day): 5) | growth inhibition by drug plus 177Lu-lilotomab satetraxetan (U-2932 [3]; 1000 nM, time (day): 6) | growth inhibition by drug plus 177Lu-lilotomab satetraxetan (RIVA [4]; 10 nM, time (day): 3) | growth inhibition by drug plus 177Lu-lilotomab satetraxetan (RIVA [4]; 10 nM, time (day): 4) | growth inhibition by drug plus 177Lu-lilotomab satetraxetan (RIVA [4]; 10 nM, time (day): 5) | growth inhibition by drug plus 177Lu-lilotomab satetraxetan (RIVA [4]; 10 nM, time (day): 6) | growth inhibition by drug plus 177Lu-lilotomab satetraxetan (RIVA [4]; 100 nM, time (day): 3) | growth inhibition by drug plus 177Lu-lilotomab satetraxetan (RIVA [4]; 100 nM, time (day): 4) | growth inhibition by drug plus 177Lu-lilotomab satetraxetan (RIVA [4]; 100 nM, time (day): 5) | growth inhibition by drug plus 177Lu-lilotomab satetraxetan (RIVA [4]; 100 nM, time (day): 6) |
| --- | --- | --- | --- | --- | --- | --- | --- | --- | --- | --- | --- | --- | --- | --- | --- | --- | --- | --- | --- | --- | --- | --- | --- | --- | --- | --- | --- | --- | --- | --- | --- | --- |
| O=C(O)CCCc1ccccc1 [4-Phenylbutyrate] | 0.0701 | 0.0509 | 0.00363 | -0.192 | 0.0343 | 0.0446 | -0.0113 | -0.154 | -0.0798 | -0.0476 | -0.148 | -0.516 | -0.401 | -0.277 | -0.308 | -0.483 | 0.0355 | 0.105 | 0.141 | 0.163 | 0.0377 | 0.0642 | 0.124 | 0.195 | 0.43 | 0.538 | 0.547 | 0.56 | 0.419 | 0.5 | 0.507 | 0.511 |
| CC(=O)O[C@]1(C(C)=O)CC[C@H]2[C@@H]3C[C@H](C)C4=CC(=O)CC[C@]4(C)[C@H]3CC[C@@]21C [Medroxyprogesterone acetate] | 0.141 | 0.111 | 0.0166 | -0.207 | 0.107 | 0.162 | 0.15 | 0.056 | -0.0698 | -0.099 | -0.346 | -0.679 | -0.507 | -0.273 | -0.35 | -0.619 | 0.0781 | 0.0764 | 0.144 | 0.108 | 0.102 | 0.176 | 0.224 | 0.336 | 0.422 | 0.555 | 0.543 | 0.565 | 0.235 | 0.389 | 0.409 | 0.427 |
| CCc1cncnc1N1CCN(Cc2nc3ccc(C(F)(F)F)cc3[nH]2)CC1 | 0.0983 | 0.0884 | -0.0751 | -0.108 | 0.0626 | 0.102 | 0.0246 | -0.253 | 0.00505 | -0.0231 | -0.0829 | -0.347 | -0.0601 | -0.0865 | -0.0867 | -0.192 | 0.00491 | 0.0254 | 0.0426 | 0.0627 | -0.00879 | 0.086 | 0.0686 | 0.0567 | 0.505 | 0.583 | 0.59 | 0.587 | 0.49 | 0.55 | 0.542 | 0.514 |
| O=C(CCCCCCC(=O)Nc1cccnc1)NO [Pyroxamide] | -0.0932 | -0.0929 | -0.129 | -0.234 | 0.82 | 0.79 | 0.759 | 0.717 | -0.263 | -0.352 | -0.468 | -0.514 | -0.333 | -0.305 | -0.265 | -0.306 | -0.106 | -0.0647 | -0.00568 | 0.0937 | 0.6 | 0.542 | 0.472 | 0.474 | 0.358 | 0.433 | 0.464 | 0.49 | 0.454 | 0.507 | 0.511 | 0.509 |
| CC1(COc2ccc3c(c2)ncn3-c2ccc3cccc(N4CCC(N)CC4)c3n2)COC1 | 0.0766 | 0.0633 | 0.00938 | -0.0623 | 0.0371 | 0.0705 | -0.00181 | 0.0785 | 0.0318 | -0.0103 | -0.0736 | -0.123 | -0.25 | -0.202 | -0.209 | -0.254 | 0.0763 | 0.118 | 0.168 | 0.194 | 0.257 | 0.342 | 0.386 | 0.516 | 0.618 | 0.628 | 0.633 | 0.631 | 0.449 | 0.485 | 0.466 | 0.463 |
| COc1cc2c(cc1O)CC[C@@H]1[C@@H]2CC[C@]2(C)[C@@H](O)CC[C@@H]12 [2-Methoxyestradiol] | -0.0505 | -0.0559 | -0.104 | -0.0895 | 0.719 | 0.771 | 0.777 | 0.788 | -0.258 | -0.3 | -0.405 | -0.422 | -0.594 | -0.529 | -0.534 | -0.63 | -0.116 | -0.0531 | 0.00475 | 0.11 | 0.704 | 0.761 | 0.783 | 0.814 | 0.476 | 0.534 | 0.548 | 0.552 | 0.308 | 0.401 | 0.422 | 0.439 |
| COc1cc2nccc(Oc3ccc(NC(=O)C4(C(=O)Nc5ccc(F)cc5)CC4)cc3)c2cc1OC [XL-184 free base (Cabozantinib)] | 0.15 | 0.0841 | -0.102 | -0.0896 | 0.0853 | 0.105 | 0.037 | -0.036 | 0.0104 | 0.0385 | -0.0535 | -0.315 | -0.233 | -0.0966 | -0.104 | -0.224 | 0.0398 | 0.083 | 0.153 | 0.164 | 0.112 | 0.177 | 0.224 | 0.337 | 0.545 | 0.613 | 0.621 | 0.628 | 0.445 | 0.52 | 0.529 | 0.532 |
